This passage reports growth inhibition, inhibition and outcome results from PubChem BioAssay.

Molecules are shown by their SMILES. Values without a mark were called inactive. For some of these results: Entries with a potency or affinity are not part of this list. Active and inactive are the calls of the source. Unless noted, no rule for the calls is given here.

The nature of assay [1]: antimalarial activity against Dd2 strain (AID 2302;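 active = growth inhibition above 50% at the single 2 µM test dose, taken to imply half-maximal potency below 2 µM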;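 also: 0% = DMSO untreated growth and 100% = chloroquine plus artemisinin killed control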). The following applies: P. falciparum Dd2 in RBCs, LDH growth readout, 72 h; at 2 µM; active compounds read high.
Assay [2] can be described thus: human hepatoma cell viability loss – ATP luminescence, cytotoxicity control for P. falciparum antimalarial project, primary screen (AID 2303;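 active = inhibition above 50%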;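 also: 0% = DMSO wells and 100% = digitonin-killed cells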). The following applies: HepG2 viability, 24-48 h, at 10 µM, active compounds read high.
Assay [3] deals with L-lactate dehydrogenase (Plasmodium falciparum (isolate CDC / Honduras)) (UniProt Q27743). Description: PfLDH activity inhibition – cell lysate, 3D7 strain, counter-screen for P. falciparum growth inhibition project (AID 2304).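 Also: 0% = vehicle and 100% = reference inhibitor.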 The following applies: P. falciparum 3D7 crude extract, LDH APAD/NBT absorbance; at 2 µM; active compounds read high. (In general: A counterscreen serves to expose hits that act by an unwanted route or on another target.)
Sequence of L-lactate dehydrogenase (Plasmodium falciparum (isolate CDC / Honduras)) (Q27743 whole entry, looked up): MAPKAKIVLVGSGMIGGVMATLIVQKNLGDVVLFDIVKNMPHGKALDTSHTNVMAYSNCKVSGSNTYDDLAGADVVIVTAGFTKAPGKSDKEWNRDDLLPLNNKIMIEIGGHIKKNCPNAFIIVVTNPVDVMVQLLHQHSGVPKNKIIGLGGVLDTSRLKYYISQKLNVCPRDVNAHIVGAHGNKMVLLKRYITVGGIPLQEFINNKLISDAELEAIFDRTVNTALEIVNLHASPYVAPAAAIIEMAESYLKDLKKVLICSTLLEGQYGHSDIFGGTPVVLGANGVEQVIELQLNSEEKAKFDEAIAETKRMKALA

Assay [4] in a line: inhibition of 3D7 malaria parasite growth – strain 3D7 (AID 2306).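 Also: 0% = DMSO wells and 100% = chloroquine plus artemisinin control wells.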 The following applies: P. falciparum 3D7 erythrocytic growth, LDH absorbance, 72 h; at 2 µM; active compounds read high.
The target in assay [5] is Calcium-dependent protein kinase 1 (Plasmodium falciparum (isolate 3D7)) (UniProt P62344). Description: PfCDPK1 kinase inhibitors, biochemical, TCAMS library (AID 1159585; cut-off not given, nearly all actives have IC50 up to about 0.98 µM;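 also: inhibitors leave more ATP so luminescence rises with inhibition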). The following applies: recombinant PfCDPK1, Kinase-Glo ATP depletion luminescence.
Sequence of Calcium-dependent protein kinase 1 (Plasmodium falciparum (isolate 3D7)) (P62344 whole entry, looked up): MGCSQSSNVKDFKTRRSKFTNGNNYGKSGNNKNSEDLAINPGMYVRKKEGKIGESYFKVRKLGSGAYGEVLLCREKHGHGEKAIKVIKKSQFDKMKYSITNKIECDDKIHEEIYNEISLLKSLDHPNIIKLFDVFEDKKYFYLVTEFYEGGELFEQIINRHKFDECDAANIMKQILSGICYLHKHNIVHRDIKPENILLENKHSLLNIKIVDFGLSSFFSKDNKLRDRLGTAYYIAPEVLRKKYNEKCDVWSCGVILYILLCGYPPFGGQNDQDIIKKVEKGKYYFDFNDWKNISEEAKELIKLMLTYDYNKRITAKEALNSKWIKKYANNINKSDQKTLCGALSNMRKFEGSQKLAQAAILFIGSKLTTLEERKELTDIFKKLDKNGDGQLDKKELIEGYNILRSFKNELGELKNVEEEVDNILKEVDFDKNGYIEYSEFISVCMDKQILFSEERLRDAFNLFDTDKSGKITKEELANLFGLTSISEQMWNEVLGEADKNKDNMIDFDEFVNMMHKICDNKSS
For assay [6], the target named is Plasmodium falciparum protein kinase 6 (PK6, PF3D7_1337100) (UniProt Q8IDW1). Kind of assay: PfPK6 kinase inhibitors, biochemical, TCAMS library (AID 1159586). The following applies: recombinant PfPK6, Kinase-Glo ATP depletion luminescence.
Sequence of Plasmodium falciparum protein kinase 6 (PK6, PF3D7_1337100) (Q8IDW1 1-305): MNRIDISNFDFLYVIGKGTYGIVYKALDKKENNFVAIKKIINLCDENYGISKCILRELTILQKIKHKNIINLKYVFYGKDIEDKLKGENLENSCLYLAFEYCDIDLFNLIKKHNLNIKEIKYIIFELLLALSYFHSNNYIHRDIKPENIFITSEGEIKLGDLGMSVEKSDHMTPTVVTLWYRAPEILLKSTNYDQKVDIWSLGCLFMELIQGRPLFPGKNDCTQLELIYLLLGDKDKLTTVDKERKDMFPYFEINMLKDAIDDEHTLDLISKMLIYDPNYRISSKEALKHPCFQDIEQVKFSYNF
The target in assay [7] is Protein kinase 7 (PK7), Plasmodium falciparum 3D7 (PF3D7_0213400) (UniProt Q7YTF7). Kind of assay: inhibition of Plasmodium PK7 catalytic activity – biochemical, TCAMS antimalarial set, Kinase-Glo luminescence (AID 1159587). The following applies: recombinant PfPK7, Kinase-Glo ATP depletion luminescence. On the technique in general: In Kinase-Glo more light means more ATP remaining.
Sequence of Protein kinase 7 (PK7), Plasmodium falciparum 3D7 (PF3D7_0213400) (Q7YTF7 1-343): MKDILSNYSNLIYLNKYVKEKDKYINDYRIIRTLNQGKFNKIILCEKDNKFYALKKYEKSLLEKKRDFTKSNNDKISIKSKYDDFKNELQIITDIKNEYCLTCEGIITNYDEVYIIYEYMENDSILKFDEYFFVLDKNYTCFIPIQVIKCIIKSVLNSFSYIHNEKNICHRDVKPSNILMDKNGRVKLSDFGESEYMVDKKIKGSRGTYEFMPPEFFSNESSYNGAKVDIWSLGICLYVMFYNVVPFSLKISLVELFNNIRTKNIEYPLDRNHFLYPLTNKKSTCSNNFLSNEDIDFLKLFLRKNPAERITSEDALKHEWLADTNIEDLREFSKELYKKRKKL

In assay [8] the target is Calcium-dependent protein kinase 4 (Plasmodium falciparum (isolate 3D7)) (UniProt Q8IBS5). Kind of assay: PfCDPK4 kinase inhibitors, biochemical, TCAMS library (AID 1159588; cut-off not given, nearly all actives have IC50 up to about 0.91 µM). The following applies: recombinant PfCDPK4, Kinase-Glo ATP depletion luminescence.
Sequence of Calcium-dependent protein kinase 4 (Plasmodium falciparum (isolate 3D7)) (Q8IBS5 whole entry, looked up): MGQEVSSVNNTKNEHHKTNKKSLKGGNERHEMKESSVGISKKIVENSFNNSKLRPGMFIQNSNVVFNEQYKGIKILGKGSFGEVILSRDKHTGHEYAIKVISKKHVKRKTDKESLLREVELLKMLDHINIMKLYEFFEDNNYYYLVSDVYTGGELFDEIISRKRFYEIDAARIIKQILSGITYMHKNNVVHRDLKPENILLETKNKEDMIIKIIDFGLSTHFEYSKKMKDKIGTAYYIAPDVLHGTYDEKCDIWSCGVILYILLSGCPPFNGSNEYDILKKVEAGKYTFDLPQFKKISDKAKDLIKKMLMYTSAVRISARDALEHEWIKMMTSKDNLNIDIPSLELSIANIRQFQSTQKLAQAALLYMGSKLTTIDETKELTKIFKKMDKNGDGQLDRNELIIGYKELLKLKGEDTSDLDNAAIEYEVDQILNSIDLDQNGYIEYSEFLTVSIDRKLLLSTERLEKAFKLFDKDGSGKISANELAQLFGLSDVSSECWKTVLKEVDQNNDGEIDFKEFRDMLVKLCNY

The term inhibition denotes the relative decrease from the control value, in per cent. On to `Cc1cc(C(=O)CN2C(=O)NC(C)(c3ccc4ccccc4c3)C2=O)c(C)n1Cc1ccco1` (stereo not given), for which the growth inhibition in assay [1] is 71% (active); in assay [4], 97% (active). For the same compound, the inhibition in assay [2] is 12%; in assay [3], 1%. Also, the result in assay [5], in assay [6], in assay [7] and in assay [8] was inactive.
As to `CCN(CC)CCCNc1ncc2c(-c3ccc(NC(=O)Nc4cc(C(F)(F)F)ccc4F)c(F)c3)nn(C)c2n1`, the growth inhibition in assay [1] is 68% (active); in assay [4] it was 94% (active). Besides, the values for the inhibition in assay [2] and in assay [3] were 100% (active) and 3%, respectively. For the same compound, the result in assay [5], in assay [6], in assay [7] and in assay [8] was inactive.
As to `O=C(Nc1ccc(-c2ccc(-c3nc4ccccc4[nH]3)s2)cc1)Nc1ccsc1`, the growth inhibition was 54% (active) in assay [1] and 100% (active) in assay [4]. For the same compound, the inhibition was 25% in assay [2] and 5% in assay [3]. Moreover, the outcome in assay [5], in assay [6], in assay [7] and in assay [8] was inactive.
For `C=CCc1cc(Br)ccc1OCCCON1C(N)=NC(N)=NC1(C)C`, the values for the growth inhibition in assay [1] and in assay [4] were 97% (active) and 95% (active), respectively. Besides, the figures for the inhibition in assay [2] and in assay [3] were 61% (active) and 2%, respectively. The result in assay [5], in assay [6], in assay [7] and in assay [8] was inactive.
Turning to `CC(C)CCNC(=O)[C@@H]1[C@H]2C(=O)N(C3CCCCC3)C(=O)[C@H]2[C@H]2C=C[C@@H]3C(c4ccc(C(C)(C)C)cc4)=NO[C@@H]3N21`, the results for the growth inhibition in assay [1] and in assay [4] were 48% and 96% (active), respectively. The inhibition was -4% in assay [2] and -2% in assay [3]. The result in assay [5], in assay [6], in assay [7] and in assay [8] was inactive.
With `Cc1[nH]c2ccccc2c(=O)c1[N+](=O)[O-]`, the growth inhibition in assay [1] was -2%; in assay [4], 88% (active). Further, the inhibition in assay [2] is 5%; in assay [3] it was -5%. The outcome in assay [5], in assay [6], in assay [7] and in assay [8] was inactive.
As to `CCNc1cc(C(=O)N[C@@H](Cc2ccccc2)[C@H](O)CNC(C)(C)Cc2cccc(Cl)c2)cc(N2CCCCS2(=O)=O)c1`, the growth inhibition in assay [1] is 74% (active); in assay [4] it was 97% (active). Besides, the inhibition is 17% in assay [2] and 3% in assay [3]. Further, the outcome in assay [5], in assay [6], in assay [7] and in assay [8] was inactive.
For `Cc1cccc2[nH]cc(C3CCN(CCC4CCN(C(=O)/C=C/c5ccc(Cl)c(Cl)c5)CC4)CC3)c12`, the results for the growth inhibition in assay [1] and in assay [4] were 8% and 91% (active), respectively. In addition, the results for the inhibition in assay [2] and in assay [3] were 13% and 2%, respectively. Besides, the outcome in assay [5], in assay [6], in assay [7] and in assay [8] was inactive.
On to `O=C(Nc1ccc(OC2CCN(Cc3ccsc3)C2)c(Cl)c1)c1cccs1` (stereo not given), for which the growth inhibition is 87% (active) in assay [1] and 91% (active) in assay [4]. For the same compound, the values for the inhibition in assay [2] and in assay [3] were -1% and -5%, respectively. Also, the result in assay [5], in assay [6], in assay [7] and in assay [8] was inactive.
Regarding `COc1ccc(CN(C)CCCc2ccc(NC(=O)c3cccc4c(=O)c5ccccc5[nH]c34)cc2)cc1OC`, the growth inhibition in assay [1] was 54% (active); in assay [4], 99% (active). Besides, the inhibition in assay [2] was 77% (active); in assay [3], -1%. The outcome in assay [5], in assay [6], in assay [7] and in assay [8] was inactive.
Consider `O=C(Nc1ccccc1)c1ccc(N2CCC(COc3cccc(C(F)(F)F)c3)CC2)nc1`, for which the growth inhibition in assay [1] was 83% (active); in assay [4] it was 96% (active). Further, the inhibition in assay [2] was 11%; in assay [3], -3%. Also, the result in assay [5], in assay [6], in assay [7] and in assay [8] was inactive.
In the case of `CCOC(=O)CNCC(=O)c1ccc(OCc2ccccc2)cc1`, the growth inhibition in assay [1] is 43%; in assay [4] it was 95% (active). Besides, the results for the inhibition in assay [2] and in assay [3] were 4% and -3%, respectively. The outcome in assay [5], in assay [6], in assay [7] and in assay [8] was inactive.
In the case of `Cn1nccc1C(=O)NCCNCc1cccc(-c2cccc(-c3nc4ccc(F)cc4[nH]3)c2)c1`, the growth inhibition in assay [1] is 7%; in assay [4] it was 100% (active). Also, the figures for the inhibition in assay [2] and in assay [3] were 38% and 0%, respectively. The result in assay [5], in assay [6], in assay [7] and in assay [8] was inactive.
As to `COc1cc2c(C3CCN(CC4CCC(NC(=O)/C=C/c5ccc(Cl)c(Cl)c5)CC4)CC3)c[nH]c2cn1` (stereo not given), the results for the growth inhibition in assay [1] and in assay [4] were 100% (active) and 101% (active), respectively. For the same compound, the inhibition is 44% in assay [2] and -5% in assay [3]. Also, the result in assay [5], in assay [6], in assay [7] and in assay [8] was inactive.
As for `COc1ccc2ncc(F)c([C@H](O)CN3CCC(NCc4ccc5c(c4)NC(=O)CS5)CC3)c2c1`, the values for the growth inhibition in assay [1] and in assay [4] were 98% (active) and 102% (active), respectively. The inhibition in assay [2] is 7%; in assay [3], -13%. For the same compound, the outcome in assay [5], in assay [6], in assay [7] and in assay [8] was inactive.
As to `Cc1cc(C(=O)NCc2ccc(-c3c(C)noc3C)cc2)n(-c2ccccc2)n1`, the values for the growth inhibition in assay [1] and in assay [4] were 90% (active) and 92% (active), respectively. Further, the inhibition in assay [2] was 4%; in assay [3], 3%. The result in assay [5], in assay [6], in assay [7] and in assay [8] was inactive.
In the case of `CCN1CCC(N(Cc2ccc(-c3ccc(C(F)(F)F)cc3)cc2)C(=O)Cn2c(CCc3cccc(F)c3F)nc(=O)c3ccccc32)CC1`, the growth inhibition in assay [1] and in assay [4] was 95% (active) in each case. The inhibition in assay [2] is 99% (active); in assay [3], 3%. Moreover, the result in assay [5], in assay [6], in assay [7] and in assay [8] was inactive.
With `c1cn(CCCNc2ncc(-c3ccsc3)c(-c3nccs3)n2)cn1`, the values for the growth inhibition in assay [1] and in assay [4] were 51% (active) and 94% (active), respectively. Further, the inhibition is -11% in assay [2] and -4% in assay [3]. In addition, the outcome in assay [5], in assay [6], in assay [7] and in assay [8] was inactive.
Take `CC(CN1CCN(C)CC1)C(=O)Nc1cccc(-c2ccc(-c3nc4ccc(C(F)(F)F)cc4[nH]3)cc2)c1` (stereo not given): the growth inhibition in assay [1] was 98% (active); in assay [4], 101% (active). Also, the figures for the inhibition in assay [2] and in assay [3] were 11% and -2%, respectively. For the same compound, the outcome in assay [5], in assay [6], in assay [7] and in assay [8] was inactive.
With `CN1c2ccc([N+](=O)[O-])cc2C(C)(C)C12C=Cc1cc(Br)cc([N+](=O)[O-])c1O2` (stereo not given), the growth inhibition is 99% (active) in assay [1] and 101% (active) in assay [4]. In addition, the inhibition in assay [2] was -8%; in assay [3], 1%. The result in assay [5], in assay [6], in assay [7] and in assay [8] was inactive.
